Measurements as given in PubChem BioAssay (Tox21).
Several values for one entry are separate records, joined by “and”; a condition that tells them apart may be missing. Equal values may be shown once. Results filed as inconclusive are left out. Where a call stands in place of a potency, no number is given. Activity calls are given as the source filed them. Calls come from the whole dose curve; as a rule, active = well fitted curve in the direction sought with a large enough effect in the repeat runs; inconclusive = weak or mixed curves; inactive = no such curve, though single readings can be large; an effect the other way counts as inactive or inconclusive.

Assay: A CellTox Green Cytotoxicity Assay to monitor cytotoxicity in HEK293 cells - 24 hour (AID 1224875); note: nearly all actives have a fitted effect of over 45% in size
Settings: CellTox Green fluorescence; series mostly up to 76.8 µM
Procedure, shortened: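 Real-time, in one plate: 600 HEK293 cells/well with dead-cell DNA dye, pinned compound after 5 h, 37 C incubation over 40 h; viable cells give no appreciable fluorescence.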
Potency is the fitted concentration of half-maximal effect.

Row | Structure (SMILES) | Potency
1 | CC(C)NCC(O)c1ccc(O)c(O)c1 (configuration not stated) | inactive
2 | Cn1c(=O)c2c(ncn2C)n(C)c1=O | inactive
3 | CCCCCCCCCCCC[N+](C)(C)Cc1ccccc1 | 42.8 µM (active) and 47.4 µM (active) and 23.9 µM (active)
4 | CCCCCCCC(=O)OCC(COC(=O)CCCCCCC)OC(=O)CCCCCCC | inactive
5 | O=C1OC2(c3ccccc31)c1cc(Br)c(O)c(Br)c1Oc1c2cc(Br)c(O)c1Br | 4.43 µM (active) and 7.11 µM (active) and 9.52 µM (active)
6 | NS(=O)(=O)c1cc2c(cc1Cl)NCNS2(=O)=O | inactive
7 | CC(O)(P(=O)(O)O)P(=O)(O)O | inactive
8 | Cc1ccc(S(=O)(=O)O)cc1 | inactive
9 | CN1CCc2cccc3c2[C@H]1Cc1ccc(O)c(O)c1-3 | inactive
10 | O=C1NS(=O)(=O)c2ccccc21 | inactive
11 | F[B-](F)(F)F | inactive
12 | Cc1cc(C)nc(NS(=O)(=O)c2ccc(N)cc2)n1 | inactive
13 | CN(C)CCOC(c1ccccc1)c1ccccc1 | inactive
14 | CCOc1ccc(NC(C)=O)cc1 | inactive
15 | Cc1c(C(=O)O)c(O)cc2c1C(=O)c1c(O)c([C@@H]3O[C@H](CO)[C@@H](O)[C@H](O)[C@H]3O)c(O)c(O)c1C2=O | inactive
16 | Cc1ncc([N+](=O)[O-])n1C | inactive
17 | C/C=C/C=C/C(=O)O | inactive
18 | O=c1[nH]cnc2c1ncn2[C@H]1CC[C@@H](CO)O1 | inactive
19 | NC(=O)n1c(O)c(C(=O)c2cccs2)c2cc(Cl)ccc21 | inactive
20 | CCCCCCCCCCCCCCCC[N+](C)(C)Cc1ccccc1 | 50.5 µM (active) and 31.4 µM (active) and 21.3 µM (active)
21 | CCN(CC)C(=O)c1cccc(C)c1 | inactive
22 | Cc1ncc([N+](=O)[O-])n1CCO | inactive
23 | CN(C)CCOC(C)(c1ccccc1)c1ccccn1 (configuration not stated) | inactive
24 | NS(=O)(=O)O | inactive
25 | C=C(C)C(=O)OCC(C)O (configuration not stated) | inactive
26 | CCCCOC(=O)c1ccc(O)cc1 | inactive
27 | O=C(O)CC(O)C(=O)O (configuration not stated) | inactive
28 | CCc1nc(N)nc(N)c1-c1ccc(Cl)cc1 | inactive
29 | CN1[C@@H]2CC(OC(=O)[C@H](CO)c3ccccc3)C[C@H]1[C@@H]1O[C@@H]12 (some centres not stated) | inactive

Assay: A CellTox Green Cytotoxicity Assay to monitor cytotoxicity in HepG2 cells - 16 hour (AID 1224876); note: nearly all actives have a fitted effect of over 45% in size
Settings: CellTox Green fluorescence; series mostly up to 76.8 µM
Procedure, shortened: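 Cytotoxicity was tracked as dead-cell DNA fluorescence in HepG2 cells treated with test compounds at 37 C; each time-point value comes from one kinetic series spanning 0, 8, 16, 24, 32 and 40 h.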

Row | Structure (SMILES) | Potency
30 | CC(C)NCC(O)c1ccc(O)c(O)c1 (configuration not stated) | inactive
31 | Cn1c(=O)c2c(ncn2C)n(C)c1=O | inactive
32 | CCCCCCCCCCCC[N+](C)(C)Cc1ccccc1 | 21.5 µM (active) and 26.7 µM (active) and 19 µM (active)
33 | CCCCCCCC(=O)OCC(COC(=O)CCCCCCC)OC(=O)CCCCCCC | inactive
34 | O=C1OC2(c3ccccc31)c1cc(Br)c(O)c(Br)c1Oc1c2cc(Br)c(O)c1Br | 4.97 µM (active) and 14.2 µM (active) and 23.9 µM (active)
35 | NS(=O)(=O)c1cc2c(cc1Cl)NCNS2(=O)=O | inactive
36 | CC(O)(P(=O)(O)O)P(=O)(O)O | inactive
37 | Cc1ccc(S(=O)(=O)O)cc1 | inactive
38 | CN1CCc2cccc3c2[C@H]1Cc1ccc(O)c(O)c1-3 | inactive
39 | O=C1NS(=O)(=O)c2ccccc21 | inactive
40 | F[B-](F)(F)F | inactive
41 | Cc1cc(C)nc(NS(=O)(=O)c2ccc(N)cc2)n1 | inactive
42 | CN(C)CCOC(c1ccccc1)c1ccccc1 | inactive
43 | CCOc1ccc(NC(C)=O)cc1 | inactive
44 | Cc1c(C(=O)O)c(O)cc2c1C(=O)c1c(O)c([C@@H]3O[C@H](CO)[C@@H](O)[C@H](O)[C@H]3O)c(O)c(O)c1C2=O | inactive
45 | Cc1ncc([N+](=O)[O-])n1C | inactive
46 | C/C=C/C=C/C(=O)O | inactive
47 | O=c1[nH]cnc2c1ncn2[C@H]1CC[C@@H](CO)O1 | inactive
48 | NC(=O)n1c(O)c(C(=O)c2cccs2)c2cc(Cl)ccc21 | inactive
49 | CCCCCCCCCCCCCCCC[N+](C)(C)Cc1ccccc1 | 50.5 µM (active) and 19.8 µM (active) and 23.9 µM (active)
50 | CCN(CC)C(=O)c1cccc(C)c1 | inactive
51 | Cc1ncc([N+](=O)[O-])n1CCO | inactive
52 | CN(C)CCOC(C)(c1ccccc1)c1ccccn1 (configuration not stated) | inactive
53 | NS(=O)(=O)O | inactive
54 | C=C(C)C(=O)OCC(C)O (configuration not stated) | inactive
55 | CCCCOC(=O)c1ccc(O)cc1 | inactive
56 | O=C(O)CC(O)C(=O)O (configuration not stated) | inactive
57 | CCc1nc(N)nc(N)c1-c1ccc(Cl)cc1 | inactive
58 | CN1[C@@H]2CC(OC(=O)[C@H](CO)c3ccccc3)C[C@H]1[C@@H]1O[C@@H]12 (some centres not stated) | inactive

Assay: qHTS RealTime-Glo MT Cell Viability Assay in HepG2 cells - 32 hour (AID 1224877); note: nearly all actives have a fitted effect of over 55% in size
Settings: RealTime-Glo luminescence; series mostly up to 76.8 µM
Procedure, shortened: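 qHTS, HepG2, 600 cells/well, RealTime-Glo (NanoLuc + prosubstrate) added with cells; 5 h preincubation; DMSO compound addition; 37 C; luminescence at 0/8/16/24/32/40 h.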

Row | Structure (SMILES) | Potency
59 | CC(C)NCC(O)c1ccc(O)c(O)c1 (configuration not stated) | inactive
60 | Cn1c(=O)c2c(ncn2C)n(C)c1=O | inactive
61 | CCCCCCCCCCCC[N+](C)(C)Cc1ccccc1 | 9.58 µM (active) and 18.9 µM (active) and 6.74 µM (active)
62 | CCCCCCCC(=O)OCC(COC(=O)CCCCCCC)OC(=O)CCCCCCC | inactive
63 | O=C1OC2(c3ccccc31)c1cc(Br)c(O)c(Br)c1Oc1c2cc(Br)c(O)c1Br | inactive
64 | NS(=O)(=O)c1cc2c(cc1Cl)NCNS2(=O)=O | inactive
65 | CC(O)(P(=O)(O)O)P(=O)(O)O | inactive
66 | Cc1ccc(S(=O)(=O)O)cc1 | inactive
67 | CN1CCc2cccc3c2[C@H]1Cc1ccc(O)c(O)c1-3 | 49.5 µM (active) and 16.3 µM (active)
68 | O=C1NS(=O)(=O)c2ccccc21 | inactive
69 | F[B-](F)(F)F | inactive
70 | Cc1cc(C)nc(NS(=O)(=O)c2ccc(N)cc2)n1 | inactive
71 | CN(C)CCOC(c1ccccc1)c1ccccc1 | inactive
72 | CCOc1ccc(NC(C)=O)cc1 | inactive
73 | Cc1c(C(=O)O)c(O)cc2c1C(=O)c1c(O)c([C@@H]3O[C@H](CO)[C@@H](O)[C@H](O)[C@H]3O)c(O)c(O)c1C2=O | inactive
74 | Cc1ncc([N+](=O)[O-])n1C | inactive
75 | C/C=C/C=C/C(=O)O | inactive
76 | O=c1[nH]cnc2c1ncn2[C@H]1CC[C@@H](CO)O1 | inactive
77 | NC(=O)n1c(O)c(C(=O)c2cccs2)c2cc(Cl)ccc21 | inactive
78 | CCCCCCCCCCCCCCCC[N+](C)(C)Cc1ccccc1 | 16 µM (active) and 14 µM (active) and 9.52 µM (active)
79 | CCN(CC)C(=O)c1cccc(C)c1 | inactive
80 | Cc1ncc([N+](=O)[O-])n1CCO | inactive
81 | CN(C)CCOC(C)(c1ccccc1)c1ccccn1 (configuration not stated) | inactive
82 | NS(=O)(=O)O | inactive
83 | C=C(C)C(=O)OCC(C)O (configuration not stated) | inactive
84 | CCCCOC(=O)c1ccc(O)cc1 | inactive
85 | O=C(O)CC(O)C(=O)O (configuration not stated) | inactive
86 | CCc1nc(N)nc(N)c1-c1ccc(Cl)cc1 | inactive
87 | CN1[C@@H]2CC(OC(=O)[C@H](CO)c3ccccc3)C[C@H]1[C@@H]1O[C@@H]12 (some centres not stated) | inactive
